This passage reports composite z-score and z-score results from PubChem BioAssay.

Assay [1] has as its system PRMT1 (protein arginine N-methyltransferase 1). The experiment in a line: small molecules binding arginine methyltransferase PRMT1 – biochemical, small-molecule microarray, 635 nm fluorescence, primary screen (AID 1088).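 Further: binding of Prmt1 protein to compounds spotted on small-molecule microarray slides.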 The following applies: higher = more signal.
Assay [2] is described as follows: growth effects on S. cerevisiae YJM789 – YJM789 clinical isolate, OD600, 24 h, basal, primary screen (AID 1089).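 Further: growth of clinical yeast isolate S. cerevisiae YJM 789 seeded 1000 cells per well; test concentration not given here.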 The settings on record: higher = more signal, called active from +8 up or from −8 down.
Assay [3] in a line: S. pombe growth modifiers, basal conditions – strain 972, OD600, 24 h, no modulator, primary screen (AID 1090).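 Further: basal condition with compound alone and no growth modifier present; test concentration not given here.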 The following applies: S. pombe 972 growth, higher = more signal, called active from +8 up or from −8 down.
Assay [4] is described as follows: budding yeast growth modifiers under rapamycin – strain BY4716, OD600, 96 h, primary screen (AID 1091). Further: test concentration not given here. The following applies: S. cerevisiae BY4716 + rapamycin, higher = more signal, called active from +8 up or from −8 down.
Assay [5] has as its target Torsin-1A-interacting protein 2 (Homo sapiens) (UniProt Q8NFQ8). The experiment in a line: small molecules binding lysate-expressed LULL1 – cell lysate, human LULL1 lysate, 635/667 nm fluorescence, primary screen (AID 1092).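 Further: probe is lysate of COS7 cells overexpressing human LULL1; score merges per-feature 667 nm fluorescence with signal-to-noise.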 The following applies: small-molecule microarray, hLULL1 lysate binding, 635 nm fluorescence; higher = more signal.
Assay [6] in a line: optical density change of DRC41 E. coli – strain DRC41, OD650, 24 h, E. coli filamentation project, primary screen (AID 1093).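 Further: MC1000 strain lacking acrAB efflux and sulA so SOS filamentation is blocked; test concentration not given here.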 The settings on record: E. coli DRC41 growth, higher = more signal, called active from +8 up or from −8 down.
The nature of assay [7]: probe aLefty2 binding to arrayed compounds – biochemical, biotinylated probe, 635/667 nm fluorescence, primary screen (AID 1094).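 Further: score merges spot fluorescence near 667 nm with spot signal-to-noise ratio.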 The settings on record: small-molecule microarray, higher = more signal.
Assay [8] relates to Noggin (protein binding on small-molecule microarray). The experiment in a line: small molecules binding Noggin protein – biochemical, 635/667 nm fluorescence, primary screen (AID 1095).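 Further: score merges 667 nm feature fluorescence with signal to noise over triplicate slides.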 The settings on record: 635 nm fluorescence, higher = more signal.
Assay [9] deals with Neurogenic locus notch homolog protein 3 (Homo sapiens) (UniProt Q9UM47). The experiment in a line: small molecules binding NOTCH3 protein – biochemical, 635/667 nm fluorescence, primary screen (AID 1096). The following applies: small-molecule microarray, 635 nm fluorescence, higher = more signal.
A short description of assay [10]: probe aEGFR binding to arrayed compounds – biochemical, biotinylated probe, 635/667 nm fluorescence, primary screen (AID 1097).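 Further: probe is a biotinylated anti-EGFR antibody binding compounds printed on slides; score combines fluorescence near 667 nm and signal to noise of each spot.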 The following applies: small-molecule microarray, higher = more signal.

Each structure is given as a SMILES string. Calls of active or inactive are those of the source.

Neurogenic locus notch homolog protein 3 (Homo sapiens), sequence (Q9UM47 whole entry, looked up): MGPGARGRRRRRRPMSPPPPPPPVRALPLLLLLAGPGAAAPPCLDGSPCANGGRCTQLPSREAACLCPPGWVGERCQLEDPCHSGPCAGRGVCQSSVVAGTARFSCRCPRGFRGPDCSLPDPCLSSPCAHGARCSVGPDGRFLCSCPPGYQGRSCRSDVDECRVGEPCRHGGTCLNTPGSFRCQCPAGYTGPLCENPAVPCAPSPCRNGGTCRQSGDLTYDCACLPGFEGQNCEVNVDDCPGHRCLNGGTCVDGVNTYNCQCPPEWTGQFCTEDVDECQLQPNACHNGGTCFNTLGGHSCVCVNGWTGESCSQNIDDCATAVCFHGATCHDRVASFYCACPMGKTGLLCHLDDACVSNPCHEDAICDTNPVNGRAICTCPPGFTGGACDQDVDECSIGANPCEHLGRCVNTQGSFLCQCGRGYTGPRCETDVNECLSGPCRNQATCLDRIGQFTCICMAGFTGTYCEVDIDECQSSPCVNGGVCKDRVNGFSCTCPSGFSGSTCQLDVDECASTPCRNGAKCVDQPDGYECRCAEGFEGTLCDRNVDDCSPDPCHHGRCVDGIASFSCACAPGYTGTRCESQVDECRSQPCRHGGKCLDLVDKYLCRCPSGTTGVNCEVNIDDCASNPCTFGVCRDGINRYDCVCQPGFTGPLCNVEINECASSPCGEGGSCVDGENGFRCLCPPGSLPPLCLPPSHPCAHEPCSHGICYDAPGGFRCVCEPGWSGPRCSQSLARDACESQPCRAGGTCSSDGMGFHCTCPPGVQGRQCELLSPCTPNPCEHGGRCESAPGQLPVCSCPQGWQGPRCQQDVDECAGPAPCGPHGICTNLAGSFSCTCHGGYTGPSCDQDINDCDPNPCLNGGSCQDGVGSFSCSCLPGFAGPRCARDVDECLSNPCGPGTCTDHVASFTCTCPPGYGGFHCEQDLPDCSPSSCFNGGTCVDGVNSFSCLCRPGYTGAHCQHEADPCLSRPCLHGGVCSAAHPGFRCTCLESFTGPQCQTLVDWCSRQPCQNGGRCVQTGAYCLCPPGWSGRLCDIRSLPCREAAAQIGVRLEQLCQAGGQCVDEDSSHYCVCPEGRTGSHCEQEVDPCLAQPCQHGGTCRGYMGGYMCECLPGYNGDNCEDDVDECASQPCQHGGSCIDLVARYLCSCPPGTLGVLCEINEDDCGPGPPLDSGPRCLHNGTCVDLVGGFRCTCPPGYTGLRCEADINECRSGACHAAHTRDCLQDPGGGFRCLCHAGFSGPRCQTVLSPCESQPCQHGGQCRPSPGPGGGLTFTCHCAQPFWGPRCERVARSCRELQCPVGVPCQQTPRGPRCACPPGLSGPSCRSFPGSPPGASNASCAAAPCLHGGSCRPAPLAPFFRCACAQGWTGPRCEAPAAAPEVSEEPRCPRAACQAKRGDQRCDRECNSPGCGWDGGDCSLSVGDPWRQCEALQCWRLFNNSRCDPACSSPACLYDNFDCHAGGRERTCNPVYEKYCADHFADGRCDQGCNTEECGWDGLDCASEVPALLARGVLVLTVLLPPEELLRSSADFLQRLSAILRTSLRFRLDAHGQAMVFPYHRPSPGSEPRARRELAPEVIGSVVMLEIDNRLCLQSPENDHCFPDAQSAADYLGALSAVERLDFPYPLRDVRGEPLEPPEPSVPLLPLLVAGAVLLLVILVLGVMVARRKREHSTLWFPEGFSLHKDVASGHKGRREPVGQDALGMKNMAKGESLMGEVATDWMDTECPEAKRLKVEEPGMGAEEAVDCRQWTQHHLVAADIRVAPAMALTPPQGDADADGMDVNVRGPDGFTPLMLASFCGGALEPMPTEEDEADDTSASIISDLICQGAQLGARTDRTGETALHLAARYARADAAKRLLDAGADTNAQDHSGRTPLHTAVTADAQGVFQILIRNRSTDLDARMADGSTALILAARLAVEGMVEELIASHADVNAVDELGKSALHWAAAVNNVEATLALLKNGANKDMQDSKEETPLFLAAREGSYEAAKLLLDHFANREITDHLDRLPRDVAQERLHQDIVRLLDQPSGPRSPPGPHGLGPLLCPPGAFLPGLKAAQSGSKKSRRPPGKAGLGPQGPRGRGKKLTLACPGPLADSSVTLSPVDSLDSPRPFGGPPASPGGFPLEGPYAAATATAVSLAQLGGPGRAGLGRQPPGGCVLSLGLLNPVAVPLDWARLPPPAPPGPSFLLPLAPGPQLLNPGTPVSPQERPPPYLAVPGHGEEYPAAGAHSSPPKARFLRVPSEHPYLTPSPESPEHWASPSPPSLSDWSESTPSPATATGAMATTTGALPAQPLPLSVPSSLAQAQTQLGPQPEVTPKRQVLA
Torsin-1A-interacting protein 2 (Homo sapiens), sequence (Q8NFQ8 whole entry, looked up): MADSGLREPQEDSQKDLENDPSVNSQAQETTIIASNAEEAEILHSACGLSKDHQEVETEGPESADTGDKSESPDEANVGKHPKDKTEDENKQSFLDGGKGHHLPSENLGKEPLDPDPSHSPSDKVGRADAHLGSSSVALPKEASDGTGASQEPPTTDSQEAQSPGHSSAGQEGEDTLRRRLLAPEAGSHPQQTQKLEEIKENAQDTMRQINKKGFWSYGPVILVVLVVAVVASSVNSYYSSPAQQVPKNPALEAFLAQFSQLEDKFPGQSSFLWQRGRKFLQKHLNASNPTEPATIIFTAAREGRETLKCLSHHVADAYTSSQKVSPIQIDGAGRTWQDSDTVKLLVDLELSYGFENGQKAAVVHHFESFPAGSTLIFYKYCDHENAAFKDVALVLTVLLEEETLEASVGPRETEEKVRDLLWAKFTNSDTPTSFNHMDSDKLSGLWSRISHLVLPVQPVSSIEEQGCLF

Turning to `Cc1ccc(S[C@]2(C(=O)NC(C)C)CC(=O)N(C3Cc4ccccc4C3)[C@@H]2c2ccc(CO)cc2I)cc1`, the composite z-score in assay [1] was 0.871; in assay [5], 3.32; in assay [7] it was -0.0131; in [8], -0.0975; in assay [9], -0.505; in assay [10], -0.37. Further, the z-score in assay [2] is -0.801 (inactive); in [3] it was -2.68 (inactive); in [4] it was -0.0369 (inactive); in assay [6] it was 0.733 (inactive).
On to `NC(=O)NCC#Cc1ccc2c(c1)[C@]1(C(=O)N2)[C@H](C(=O)Nc2nc3ccccc3s2)[C@H]2C(=O)O[C@H](c3ccccc3)[C@H](c3ccccc3)N2[C@@H]1c1ccc(O)cc1`, for which the composite z-score in assay [1] was 1.41; in assay [5] it was -0.569; in [7], 0.14; in [8], 0.614; in [9], 1.05; in assay [10], -0.0701. The z-score is 3.89 (inactive) in [2], 3.26 (inactive) in assay [3], 7.47 (inactive) in [4] and 2.01 (inactive) in assay [6].
In the case of `O=C1O[C@@H](c2ccccc2)[C@@H](c2ccccc2)N2[C@@H](c3ccccc3OCCO)[C@]3(C(=O)Nc4ccc(C#CCCO)cc43)[C@@H](C(=O)N3CCN(c4ncccn4)CC3)[C@H]12`, the composite z-score in assay [1] is 1.55; in [5] it was 2.93; in [7], -0.0708; in assay [8], 0.207; in assay [9], 0.59; in [10], -0.0858. The z-score is 1.75 (inactive) in assay [2], -0.631 (inactive) in assay [3], 3.99 (inactive) in assay [4] and 0.935 (inactive) in assay [6].
In the case of `NC(=O)NCC#Cc1ccc2c(c1)[C@]1(C(=O)N2)[C@H](c2ccc(O)cc2)N2[C@H](c3ccccc3)[C@H](c3ccccc3)OC(=O)[C@H]2[C@@H]1C(=O)Nc1nc2ccccc2s1`, the composite z-score is 1.39 in [1]; 1.07 in assay [5]; 0.122 in assay [7]; 1.05 in assay [8]; 0.362 in assay [9]; -0.0975 in assay [10]. Moreover, the z-score was 4.88 (inactive) in assay [2], 4.35 (inactive) in assay [3], 8.57 (active) in assay [4] and 1.06 (inactive) in [6].
Take `CCOC(=O)[C@H]1C/C=C/C[C@H](C(=O)OCC)C(=O)O[C@H]2[C@@H](OC)O[C@H](CO)[C@@H](OC(=O)CCc3ccccc3)[C@@H]2OC1=O`: the composite z-score was 0.182 in assay [1]; 0.0772 in [5]; -0.132 in [7]; 0.0226 in [8]; 0.01 in assay [9]; -0.314 in [10]. Also, the z-score in assay [2] is 0.491 (inactive); in assay [3], -1.29 (inactive); in [4], 15.2 (active); in [6], -0.677 (inactive).
Turning to `O=C(O)[C@H]1C[C@H]2C(=O)N3CCC[C@H]3C(=O)N2[C@H]1c1cccc(OCCO)c1`, the composite z-score is 1.04 in assay [1]; 2.55 in assay [5]; 0.027 in assay [7]; 0.287 in assay [8]; 0.237 in assay [9]; -0.109 in assay [10]. For the same compound, the z-score in assay [2] was -0.187 (inactive); in assay [3] it was -0.391 (inactive); in assay [4] it was 0.0709 (inactive); in assay [6] it was 0.849 (inactive).
In the case of `C=CCN1Cc2ccccc2C[C@@]2(N=C(c3ccc(OCCCO)cc3)O[C@H]2c2ccccc2)C1=O`, the composite z-score in [1] is 1.55; in assay [5], 3.13; in assay [7] it was -0.051; in assay [8], 1.04; in assay [9], 0.968; in assay [10] it was 0.0047. Moreover, the z-score is -4.69 (inactive) in assay [2], -11.1 (active) in [3], 4.42 (inactive) in assay [4] and 0.55 (inactive) in assay [6].
In the case of `CC(=O)NCCCC[C@@H]1NC(=O)[C@@H]2C[C@H](C(=O)O)[C@H](c3ccc(O)cc3)N2C1=O`, the composite z-score in [1] was -0.728; in [5], 2.17; in [7], 0.0208; in assay [8], -1.42; in assay [9], -1.27; in assay [10], -0.322. The z-score in assay [2] was 0.611 (inactive); in assay [3] it was 1.36 (inactive); in assay [4], 0.442 (inactive); in assay [6], 0.129 (inactive).
For the compound `CO[C@H]1O[C@H](CO)[C@@H](OC(=O)Nc2ccc(Oc3ccccc3)cc2)[C@H](OC(=O)Nc2ccccc2-c2ccccc2)[C@@H]1OC(=O)Nc1ccccc1-c1ccccc1`, the composite z-score is 1.54 in [1]; 2.72 in [5]; 0.143 in [7]; 0.156 in [8]; 1.12 in assay [9]; 0.425 in [10]. Also, the z-score in assay [2] was 1.96 (inactive); in [3], 0.592 (inactive); in [4] it was 0.974 (inactive); in [6], 1.39 (inactive).
Take `C=CCC(OC(C)=O)[C@@H]1[C@@H](N(Cc2cc3ccccc3o2)C(=O)c2ccc(C)cc2)c2cc(OCCCO)ccc2N1C(=O)Cc1ccc2ccccc2c1` (stereo not given in full): the composite z-score in assay [1] is -0.208; in assay [5] it was 0.0257; in assay [7], 0.18; in [8], 1.81; in assay [9], -0.725; in assay [10], -0.094. The z-score was 0.627 (inactive) in [2], -0.423 (inactive) in [3], 0.469 (inactive) in assay [4] and 2.18 (inactive) in [6].
For the compound `CCOC(=O)C[C@H]1[C@H](OC(=O)c2ccc(-c3ccccc3)cc2)[C@@H](NC(=O)c2ccc3ccccc3n2)c2cc(OCCCO)ccc2N1C(=O)c1ccccc1`, the composite z-score in [1] was 1.52; in [5] it was 2.11; in assay [7], -0.171; in assay [8], 0.671; in [9], 1.05; in assay [10] it was 0.0026. In addition, the z-score in assay [2] is 0.617 (inactive); in assay [3] it was 0.33 (inactive); in assay [4] it was 0.976 (inactive); in assay [6] it was -0.81 (inactive).
In the case of `C=C(/C(=C/C[C@@H](OC(=O)c1ccncc1)c1ccc(OCCO)cc1)c1cc(C(=O)OC)ccc1OC)C(C)C`, the composite z-score is 1.48 in [1]; 1.32 in [5]; -0.317 in assay [7]; 0.89 in assay [8]; 1.1 in assay [9]; -0.0509 in assay [10]. The z-score in [2] was 0.412 (inactive); in assay [3] it was 0.252 (inactive); in assay [4] it was 0.339 (inactive); in [6] it was 0.681 (inactive).
In the case of `CCOC(=O)[C@@H]1[C@@H]2C(=O)N(CC)C(=O)[C@@H]2C[C@@H]1Sc1ccccc1`, the composite z-score was 0.814 in assay [1]; 1.69 in [5]; -0.0632 in [7]; -0.132 in assay [8]; 0.722 in [9]; 0.113 in assay [10]. In addition, the z-score in [2] was -0.624 (inactive); in [3], 0.792 (inactive); in [4], 2.66 (inactive); in assay [6], 0.0399 (inactive).
For the compound `C=CCNC(=O)[C@@H]1[C@H]2C(=O)O[C@H](c3ccccc3)[C@H](c3ccccc3)N2[C@H](c2ccc(OCCO)cc2)[C@@]12C(=O)N(C(=O)OCCOC)c1ccc(C#CC3=CCCCC3)cc12`, the composite z-score in assay [1] was 1.55; in [5], 2.83; in assay [7], -0.0373; in assay [8], 0.978; in assay [9], 1.14; in assay [10], 0.0209. Besides, the z-score in assay [2] was 1.27 (inactive); in [3], 1.14 (inactive); in assay [4], 3.61 (inactive); in [6], -0.741 (inactive).
